697 NFkB inh: inhibitors of the PMA/ionomycin-induced NF-kB reporter in 697 B cells; 697 B-cell NF-kB luciferase reporter, 16 h; inhibition, % at 4 µM; AID 435022; 330,000 compounds, 0.33% hits; in the data active = inhibition above about 35%
Jurkat NFkB inh: lowers PMA/ionomycin-induced NF-kB signal in Jurkat cells; inhibition, % at 4 µM; PMA/ionomycin-induced NF-kB luciferase reporter, luminescence; AID 435003; 330,000 compounds, 0.53% hits; in the data active = inhibition above about 50%
aSyn UTR inh: MLPCN primary screen, SNCA 5' untranslated region | 300,000 compounds, 0.82% hits | inhibition, % (tested at 7.5 µM) | alpha-synuclein 5'UTR reporter, inhibitor activity | AID 1813; in the data active = inhibition above about 60%; inconclusive = no clear call, values can overlap the other calls;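 also: H4 neuroglioblastoma cells stably carrying SNCA 5'UTR luciferase fusion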
TAG inh: reduces triacylglycerol accumulation in H9c2 cells | AID 651582 | 230,000 compounds, 0.66% hits | Nile Red lipid (TAG) fluorescence; cells loaded with 200 µM oleic acid | inhibition, % at 12.5 µM;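 active = pattern-corrected inhibition of lipid staining of at least 50% with the nuclear-stain viability signal not falling by more than 50%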
Gli-Sufu block: blocks Gli-Sufu signaling in a luciferase reporter. 340,000 compounds, 0.74% hits. Sufu-KO-LIGHT fibroblasts, Gli luciferase reporter luminescence. inhibition, % at 5 µM;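 active = inhibition above about 55%, limit read from the data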
Shn3 3UTR inh: inhibitors of Schnurri-3 3'UTR reporter in osteoblasts; Clone20 osteoblast Shn3 3'UTR firefly luciferase, 24 h; inhibition, % at 12.5 µM; 360,000 compounds, 0.52% hits; AID 588674;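 active = mean inhibition of at least 75% with every replicate also reaching 75%; inconclusive = mean inhibition at least 75% but some replicate below; inactive = mean inhibition below 75%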
Large screens that a line does not name were inactive. The list is not random: actives were taken first. Their share in the collection is about 2.3%.

CC1CCN(Cc2c(C(=O)N/N=C/c3cc(Br)ccc3O)nnn2-c2nonc2N)CC1	aSyn UTR inh 77, Gli-Sufu block 86, Shn3 3UTR inh inconclusive (no result: TAG inh)
COc1cc2oc(=O)cc(C)c2c(OC)c1OC	none
CCN(CC)CCNC(=O)c1ccc2c(=O)n(C3CCCC3)c(=S)[nH]c2c1	Gli-Sufu block 71 (no result: TAG inh)
c1ccc(-c2csc3ncnc(NCCCN4CCOCC4)c23)cc1	none
CCC(=O)c1cn(CC(=O)Nc2ccccc2Cl)c2ccccc12	Shn3 3UTR inh 88.8
N#C/C(=N\Nc1ccccc1F)C(=N)N1CCCCC1	none
CCOC(=O)NC(Nc1ncccn1)(C(F)(F)F)C(F)(F)F	none (no result: aSyn UTR inh)
COc1cccc(/C=N/Nc2nccnc2Cl)c1O	aSyn UTR inh 89.6, Gli-Sufu block 68.2, Shn3 3UTR inh 86.0
O=C(Cc1cccc2ccccc12)Nc1ccccc1C(=O)O	none (no result: TAG inh)
Cc1c(NC(=O)CN2C(=O)NC(CCc3ccccc3)C2=O)c(=O)n(-c2ccccc2)n1C (stereo not drawn)	none
COc1cccc(CNc2nc(NCC3CC3)nc3ccsc23)c1OC	Shn3 3UTR inh 82 (no result: 697 NFkB inh, Jurkat NFkB inh, aSyn UTR inh, Gli-Sufu block)
COc1cc(-c2nc(-c3ccc(NC(=O)c4ccc5c(c4)OCO5)cc3)no2)cc(OC)c1OC	TAG inh 93
COc1ccc(NC(=O)c2ccc3c(c2)CCN3S(=O)(=O)c2ccccc2)c(OC)c1	none (no result: TAG inh)
COc1cccc(CNc2nc(NCC3CC3)nc3ccsc23)c1	Shn3 3UTR inh 86 (no result: 697 NFkB inh, Jurkat NFkB inh, aSyn UTR inh, Gli-Sufu block)
O=C1C(F)=CC(COC(c2ccccc2)(c2ccccc2)c2ccccc2)OC1n1cc(F)c(=O)[nH]c1=O (stereo not drawn)	Shn3 3UTR inh 98 (no result: 697 NFkB inh, Jurkat NFkB inh, aSyn UTR inh)
CC(C)c1ccc(Nc2nc(Cl)nc(Cl)n2)cc1	none (no result: TAG inh)
Cc1ccc(C(=O)/C=C/Nc2ccccn2)cc1	aSyn UTR inh 75
CCCCC(Nc1ncnc2ccccc12)C(=O)O (stereo not drawn)	none (no result: TAG inh)
CCOc1ccccc1-c1nc(CN2CCN(C(=O)c3ccco3)CC2)c(C)o1	none (no result: TAG inh)
O=C(O)/C=C/c1ccc(S(=O)(=O)NCc2ccco2)cc1	none
Cc1cc(C)cc(N2C(=O)CC(Sc3nnnn3-c3ccccc3)C2=O)c1 (stereo not drawn)	Shn3 3UTR inh 88 (no result: TAG inh)
COc1ccc(-c2nc(CN3CCN(c4cc(C)nc(C)c4)CC3)c(C)o2)c2ccccc12	aSyn UTR inh 68
O=C(CCCn1cncn1)N1CCCC(N2CCN(c3ccc(F)cc3)CC2)C1 (stereo not drawn)	none
O=C(Cn1c(=O)[nH]c2ccsc2c1=O)N1CCN(c2ccc(F)cc2)CC1	none (no result: TAG inh, Shn3 3UTR inh)
Cc1cccc(C(=O)O/N=C(\N)c2ccccn2)c1	aSyn UTR inh 70.1 (no result: TAG inh)
COc1cccc(NC(=O)CS(=O)(=O)Cc2nc(-c3ccc(C)cc3)oc2C)c1	none (no result: TAG inh)
COC(=O)C1=C(N)Oc2cc(N(C)C)ccc2C1c1ccccc1OC (stereo not drawn)	aSyn UTR inh 83
Cc1ccc(C(=O)O/N=C(\N)c2ccccn2)cc1	aSyn UTR inh 65.3 (no result: TAG inh)
O=C(OCc1ccc(F)cc1)c1ccc2c(c1)-c1ccccc1C2=O	none
O=C(CNc1cccc2ccccc12)N/N=C/C(Br)=C/c1ccccc1	Shn3 3UTR inh 90.5 (no result: TAG inh)
CCCCCCC=C1CCC(CN2CCCC2)C1=O (stereo not drawn)	none (no result: 697 NFkB inh, Jurkat NFkB inh, aSyn UTR inh, TAG inh, Gli-Sufu block)
CCOC(=O)NC(=O)COC(=O)CCCc1nc2ccccc2s1	none
Cc1ccc(-c2nc(NC(=O)c3nn(C)cc3[N+](=O)[O-])sc2C)cc1C	Shn3 3UTR inh 93.0 (no result: TAG inh)
CC(C)c1ccccc1NC(=O)COC(=O)CCN1C(=O)/C(=C\C=C\c2ccccc2)SC1=S	aSyn UTR inh 73.0
Cc1nc(N)nc(N)c1CCCc1ccc(Cl)c(Cl)c1	aSyn UTR inh 92
C/C(=N\NC(=S)NCCc1ccccc1)c1ccc(C#N)cc1	none
CCC(C)NC(=O)CN1C(=O)C(CC)Sc2ccccc21 (stereo not drawn)	none
O=C(c1ccccc1)c1c2c(cc3sc4ccccc4[n+]13)-c1cccc3cccc-2c13	Gli-Sufu block 76 (no result: 697 NFkB inh, Jurkat NFkB inh, aSyn UTR inh, TAG inh)
COc1cccc(COc2ccc3c(C)cc(=O)oc3c2)c1	none (no result: TAG inh)
N#CC1=C(N)N2C(=C(C#N)C1c1cccc(Br)c1)Nc1ccccc12 (stereo not drawn)	aSyn UTR inh inconclusive, Shn3 3UTR inh 87.7
Cc1ccc(C(=O)C(c2ccccc2)N2Cc3ccccc3C2=N)cc1 (stereo not drawn)	Gli-Sufu block 55.7
CSc1ccc(/C=N/NC(=O)CNc2cccc3ccccc23)cc1	none (no result: TAG inh)
COc1ccc(C(=O)Nc2ccc3[nH]ccc3c2)cc1	aSyn UTR inh 66.4
COc1ccc(CCNCC(O)Cn2c3ccccc3c3ccccc32)cc1OC (stereo not drawn)	aSyn UTR inh 120
O=C(C1CCCCC1)N1CCC2CC1c1cc(-c3ccc4c(c3)OCO4)ccc12 (stereo not drawn)	none (no result: 697 NFkB inh, Jurkat NFkB inh, aSyn UTR inh, TAG inh, Gli-Sufu block)
O=C(CSc1nnc(-c2ccc(Cl)cc2Cl)n1C1CCCCC1)N1CCCC1	Shn3 3UTR inh 92
O=C(c1ccc(F)cc1)c1ccc(N2CCCCC2)cc1	none (no result: TAG inh)
CCn1ccnc1C(O)c1ccc(N(C)C)cc1 (stereo not drawn)	none
CC(=O)Oc1cc(C(=O)OCC(=O)NC23CC4CC(CC(C4)C2)C3)cc(OC(C)=O)c1OC(C)=O	Shn3 3UTR inh 91.0 (no result: 697 NFkB inh, Jurkat NFkB inh, aSyn UTR inh)
CC(Cc1ccccc1)(NC(=O)CN)c1ccccc1 (stereo not drawn)	none (no result: TAG inh, Gli-Sufu block, Shn3 3UTR inh)
CN(C)N=Nc1ccc(S(N)(=O)=O)cc1	none
C=CCn1c(SCc2c(C)noc2C)nc2cc(C(=O)O)ccc2c1=O	none
O=C(c1ccccc1)N1CCN(C2CCCCCC2)CC1	none
CSc1ccc(CN(C)C(=O)CSCC(=O)Nc2cc(C)on2)cc1	none
COc1ccc(C)cc1Nc1n[n+](-c2ccccc2)c(-c2ccc(N(C)C)cc2)s1	Gli-Sufu block 61 (no result: TAG inh)
Cc1ccccc1NC(=O)c1nc(S(C)(=O)=O)ncc1Cl	TAG inh 68, Shn3 3UTR inh 97
Cc1ccc(C(=O)CC(=O)c2ccccc2)cc1	none (no result: TAG inh)
CCOc1ccccc1C(=O)Nc1c[nH]c(=O)[nH]c1=O	aSyn UTR inh 62
O=[N+]([O-])c1ccc(O)c(/C=N/Nc2ncnc3c2cnn3-c2ccccc2)c1	aSyn UTR inh 66.3, Gli-Sufu block 58.1, Shn3 3UTR inh 91.7 (no result: TAG inh)
CCC(=O)Nc1cccc(-c2ccc(N3CCN(C)CC3)nn2)c1	none (no result: TAG inh)
O=C(OCC(=O)N(C1CCCCC1)C1CCCCC1)c1cnccn1	none
CCCCCc1ccc(OCCCC[n+]2ccccc2)c(CCCCC)c1	Gli-Sufu block 83, Shn3 3UTR inh 90
Cc1ccccc1Nc1c(-c2ccccn2)nc2ccccn12	aSyn UTR inh 63.7
Cc1onc(-c2ccccc2)c1C(=O)Nc1ccc2c(C)cc(=O)oc2c1	none
CC(C)CNc1nc(N)c([N+](=O)[O-])c(NCc2ccccc2)n1	aSyn UTR inh 77.0 (no result: TAG inh)
CC(C)C1Nc2ccc(S(N)(=O)=O)cc2C2C=CCC21 (stereo not drawn)	none
